# Inconclusive results are not listed. Where a call stands in place of a potency, no number is given. Calls of active or inactive are those of the source. Unless noted, the call rests on the fitted dose curve; in most records, active means well fitted curve in the direction sought with a large enough effect; inconclusive means small, poorly fitted or top-dose-only effect, or another doubt; inactive means no such curve, though single readings can be large; an effect the other way counts as inactive or inconclusive.
# What was measured:
# [1] = molecular target: Voltage-gated inwardly rectifying potassium channel KCNH2 (Homo sapiens) (UniProt Q12809); assay: qHTS Assay for Small Molecule Inhibitors of the Human hERG Channel Activity (AID 588834);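 further: lower thallium flux fluorescence means stronger hERG block; nearly all actives have a fitted effect of over 50% in size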; further: potency means the concentration at half of the fitted maximal effect
# Summary of the method: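 U2OS cells BacMam-transduced with hERG, 2000 cells/well, compound ~10 min at 37 °C before stimulation buffer. FluxOR thallium flux fluorescence read kinetically on FDSS; decrease indicates block; AC50 from Hill fits.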
# [2] = S16 Schwann cell PMP22 intronic element firefly luciferase assay (AID 624032); further: nearly all actives have a fitted effect of over 30% in size; further: potency means the concentration at half of the fitted maximal effect
# Summary of the method: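 Luciferase reporter of PMP22 intronic-element expression in stably transfected S16 rat Schwann cells, read by ONE-Glo luminescence after 24 h compound exposure at 37 C. Activity scaled between DMSO (0%) and positive-control PTC124; concentration-effect curves quality-classified.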
# [3] = S16 Schwann cell viability assay (CellTiter-Glo assay) (AID 624031); further: nearly all actives have a fitted effect of over 70% in size; further: potency means the concentration at half of the fitted maximal effect
# Summary of the method: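 Untransfected S16 rat Schwann cells; compound 24 h, 37 °C/5% CO2; CellTiter-Glo ATP luminescence. % activity vs no-cell wells and DMSO controls (0%); concentration-effect curves classed by r2, response magnitude, activity.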
# [4] = S16 Schwann cell PMP22 intronic element beta-lactamase assay (AID 624044; calls by dose curve; further: nearly all actives have a fitted effect of over 15% in size); conditions: S16 rat Schwann cells, PMP22 element beta-lactamase FRET, 24 h; ratio activity, negative = inhibition: at 38.3 µM (top of the series)
# Summary of the method: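 Rat S16 Schwann cells with beta-Lac driven by a PMP22 intronic element, compound-treated 24 h at 37 °C. LiveBLAzer FRET B/G read: 460 nm normalized to potassium clavulanate vs DMSO; 535 nm FRET as viability; concentration-effect curves classified.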
# [5] = molecular target: Glutaminase kidney isoform, mitochondrial (Homo sapiens) (UniProt O94925); assay: qHTS for Inhibitors of Glutaminase (GLS): LOPAC Validation (AID 624146); further: nearly all actives have a fitted effect of over 60% in size; further: potency means the concentration at half of the fitted maximal effect
# Summary of the method: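 Glutamate formation by hKGA was monitored fluorometrically using coupled glutamate oxidase, HRP and Amplex Red. Substrate was added as 1 mM L-glutamine solution; incubation was 30 min at RT after an initial read.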
# [6] = molecular target: Luciferin 4-monooxygenase (Photinus pyralis) (UniProt P08659); assay: Biochemical firefly luciferase enzyme assay for NPC (AID 624030);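 further: purified P. pyralis luciferase at 10 nM with luciferin and ATP substrate; nearly all actives have a fitted effect of over 70% in size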
# Summary of the method: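 Direct inhibition of firefly luciferase enzyme (10 nM final, 50 mM Tris Acetate) assessed by luminescence within 5 minutes. Percent activity scaled between DMSO and PTC124 positive control, with concentration-effect curves classified by fit quality and response.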
# Chain of Voltage-gated inwardly rectifying potassium channel KCNH2 (Homo sapiens) (Q12809 whole entry, looked up): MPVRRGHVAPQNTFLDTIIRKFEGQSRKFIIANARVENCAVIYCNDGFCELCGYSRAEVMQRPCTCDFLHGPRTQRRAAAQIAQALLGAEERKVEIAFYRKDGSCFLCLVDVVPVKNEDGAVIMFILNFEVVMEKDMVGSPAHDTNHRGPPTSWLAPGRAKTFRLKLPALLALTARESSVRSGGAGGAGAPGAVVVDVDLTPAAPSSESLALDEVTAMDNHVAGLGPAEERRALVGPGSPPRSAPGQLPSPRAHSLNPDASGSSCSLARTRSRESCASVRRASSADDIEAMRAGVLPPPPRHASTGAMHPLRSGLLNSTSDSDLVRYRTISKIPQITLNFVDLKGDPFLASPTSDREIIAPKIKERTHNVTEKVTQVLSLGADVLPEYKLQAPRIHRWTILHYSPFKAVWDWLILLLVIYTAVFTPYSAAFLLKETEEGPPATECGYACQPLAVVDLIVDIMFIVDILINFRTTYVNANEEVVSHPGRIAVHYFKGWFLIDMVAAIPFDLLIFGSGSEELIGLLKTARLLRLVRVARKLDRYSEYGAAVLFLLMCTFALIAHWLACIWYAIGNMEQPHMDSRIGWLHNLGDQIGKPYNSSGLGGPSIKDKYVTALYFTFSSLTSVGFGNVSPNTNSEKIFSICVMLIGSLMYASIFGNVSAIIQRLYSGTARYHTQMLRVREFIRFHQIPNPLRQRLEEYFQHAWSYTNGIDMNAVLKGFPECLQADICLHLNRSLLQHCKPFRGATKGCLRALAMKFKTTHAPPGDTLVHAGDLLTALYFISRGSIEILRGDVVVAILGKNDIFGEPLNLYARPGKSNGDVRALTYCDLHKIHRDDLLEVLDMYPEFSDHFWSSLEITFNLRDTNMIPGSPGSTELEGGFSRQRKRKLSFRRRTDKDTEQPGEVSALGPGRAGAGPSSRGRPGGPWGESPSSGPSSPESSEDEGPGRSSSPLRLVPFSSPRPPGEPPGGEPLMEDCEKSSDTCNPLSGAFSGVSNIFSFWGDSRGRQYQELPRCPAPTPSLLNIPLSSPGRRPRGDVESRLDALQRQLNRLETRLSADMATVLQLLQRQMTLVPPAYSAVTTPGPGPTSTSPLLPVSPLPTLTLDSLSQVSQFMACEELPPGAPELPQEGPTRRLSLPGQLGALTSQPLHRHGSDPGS
# Chain of Glutaminase kidney isoform, mitochondrial (Homo sapiens) (O94925 whole entry, looked up, canonical isoform): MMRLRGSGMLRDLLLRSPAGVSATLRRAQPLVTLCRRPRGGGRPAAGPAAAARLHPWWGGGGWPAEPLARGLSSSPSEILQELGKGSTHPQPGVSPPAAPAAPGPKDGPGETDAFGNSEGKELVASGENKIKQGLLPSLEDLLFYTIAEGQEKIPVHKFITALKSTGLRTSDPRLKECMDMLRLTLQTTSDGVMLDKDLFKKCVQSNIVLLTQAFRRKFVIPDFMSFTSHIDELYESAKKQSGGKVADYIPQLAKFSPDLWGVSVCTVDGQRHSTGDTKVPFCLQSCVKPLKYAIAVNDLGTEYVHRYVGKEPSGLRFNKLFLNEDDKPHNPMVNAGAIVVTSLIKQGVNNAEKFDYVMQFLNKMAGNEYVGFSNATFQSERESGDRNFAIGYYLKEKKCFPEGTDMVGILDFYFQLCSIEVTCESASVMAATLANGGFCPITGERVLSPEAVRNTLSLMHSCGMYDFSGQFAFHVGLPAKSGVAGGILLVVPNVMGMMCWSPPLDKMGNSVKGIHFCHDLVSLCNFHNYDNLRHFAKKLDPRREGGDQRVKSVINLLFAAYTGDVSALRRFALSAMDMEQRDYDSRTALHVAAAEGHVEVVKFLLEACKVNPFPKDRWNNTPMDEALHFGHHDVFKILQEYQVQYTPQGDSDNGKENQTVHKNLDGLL
# Chain of Luciferin 4-monooxygenase (Photinus pyralis) (P08659 whole entry, looked up): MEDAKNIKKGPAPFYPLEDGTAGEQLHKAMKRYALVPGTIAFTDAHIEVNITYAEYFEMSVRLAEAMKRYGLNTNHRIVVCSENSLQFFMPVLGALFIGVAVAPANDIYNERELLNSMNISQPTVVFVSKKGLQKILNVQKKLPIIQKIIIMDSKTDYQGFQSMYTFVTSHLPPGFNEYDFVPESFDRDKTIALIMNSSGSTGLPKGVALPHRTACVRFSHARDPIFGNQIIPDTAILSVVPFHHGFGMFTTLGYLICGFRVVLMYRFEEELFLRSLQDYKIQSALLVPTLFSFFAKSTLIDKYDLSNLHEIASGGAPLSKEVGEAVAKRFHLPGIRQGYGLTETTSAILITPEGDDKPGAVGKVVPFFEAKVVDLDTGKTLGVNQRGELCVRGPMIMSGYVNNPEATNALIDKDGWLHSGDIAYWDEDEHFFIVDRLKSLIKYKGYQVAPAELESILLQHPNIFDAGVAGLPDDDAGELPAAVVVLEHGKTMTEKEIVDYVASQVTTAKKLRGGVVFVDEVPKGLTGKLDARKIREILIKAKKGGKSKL
structure (smiles),measurement,setting,value
CCOC(=O)COc1ccc2c(C)c(CCN(CC)CC)c(=O)oc2c1Cl,Potency,[1],12.6 µM (active)
same,Potency,[2],inactive
CCOc1ccc(NC(=O)CC(C)O)cc1 (centres undefined),Potency,[1],inactive
same,Potency,[3],inactive
same,Potency,[2],inactive
COc1ccc(/C=C/C(=O)c2ccc(OC)cc2OC)cc1,Potency,[1],inactive
same,Potency,[3],inactive
same,Potency,[2],inactive
same,Potency,[4],inactive
CCN(CC)CCOc1ccc(C(O)(Cc2ccc(Cl)cc2)c2ccc(C)cc2)cc1 (centres undefined),Potency,[1],3.98 µM (active)
same,Potency,[4],inactive
O=C(Nc1ccc(Cl)c(Cl)c1)C1CC1,Potency,[1],inactive
same,Potency,[2],inactive
CCCCCC=CCC=CCCCCCCCC(=O)OCC,Potency,[1],inactive
same,Potency,[2],inactive
same,Potency,[4],inactive
C[C@@H]1C(=O)NC2=Nc3cccc(Cl)c3CN21,Potency,[1],inactive
same,Potency,[4],inactive
same,Potency,[5],inactive
CCN1CCN(c2cc3c(cc2F)c(=O)c(C(=O)O)cn3C2CC2)CC1,Potency,[1],inactive
same,Potency,[3],inactive
same,Potency,[2],inactive
CCC(NC(C)C)C(O)c1ccc(O)c(O)c1 (centres undefined),Potency,[1],inactive
same,Potency,[5],inactive
O=C(O)c1cc2cc(Cc3cccnc3)ccc2o1,Potency,[1],inactive
same,Potency,[3],inactive
same,Potency,[2],inactive
same,Potency,[5],inactive
Nc1ccc(/C=C/c2ccc(N)cc2S(=O)(=O)O)c(S(=O)(=O)O)c1,Potency,[1],inactive
same,Potency,[2],inactive
O=C(Nc1ccc(Oc2ccc(Cl)cc2)c(Cl)c1)c1cc(I)cc(I)c1O,Potency,[1],inactive
same,Potency,[3],inactive
O=C1CCC(c2ccc(-n3ccnc3)cc2)=NN1,Potency,[1],inactive
same,Potency,[3],inactive
same,Potency,[2],inactive
same,Potency,[5],inactive
CCOc1ccc2nc3cc(N)ccc3c(N)c2c1,Potency,[1],inactive
same,Potency,[6],inactive
same,Potency,[4],inactive
CCCCc1nc(Cl)c(CO)n1Cc1ccc(-c2ccccc2-c2nn[nH]n2)cc1,Potency,[1],inactive
same,Potency,[3],inactive
same,Potency,[2],inactive
C1CCc2nnnn2CC1,Potency,[1],inactive
same,Potency,[3],inactive
same,Potency,[2],inactive
same,Potency,[4],inactive
same,Potency,[5],inactive
O=C(N/N=C/c1ccccc1O)c1ccncc1,Potency,[1],inactive
same,Potency,[2],inactive
CN1CCN(C(c2ccccc2)c2ccccc2)CC1,Potency,[1],inactive
same,Potency,[3],inactive
same,Potency,[2],inactive
CN(C)CC/C=C1\c2ccccc2Sc2ccc(Cl)cc21,Potency,[1],8.91 µM (active)
same,Potency,[6],inactive
same,Potency,[4],inactive
CC(=O)Nc1c(I)cc(I)c(C(=O)O)c1I,Potency,[1],inactive
same,Potency,[6],inactive
same,Potency,[4],inactive
NCCC(O)(P(=O)(O)O)P(=O)(O)O,Potency,[1],inactive
same,Potency,[3],inactive
same,Potency,[2],inactive
CCCCOc1ccc(C(=O)CCN2CCCCC2)cc1,Potency,[1],10 µM (active)
same,Potency,[3],inactive
C[N+]1(CCCCC[N+]2(C)CCCC2)CCCC1,Potency,[1],inactive
same,Potency,[3],inactive
same,Potency,[2],inactive
same,Potency,[5],inactive
O=C1[C@H]2CCCC[C@H]2C(=O)N1CCCCN1CCN(c2nsc3ccccc23)CC1,Potency,[1],5.01 µM (active)
same,Potency,[4],inactive
C[C@@H]1CN(CCCn2c3ccccc3c3ccccc32)C[C@H](C)N1,Potency,[1],10 µM (active)
same,Potency,[3],32.2 µM (active)
same,Potency,[2],36.1 µM (active)
CC(C)COC(=O)c1ccc(N)cc1,Potency,[1],inactive
same,Potency,[3],inactive
same,Potency,[4],inactive
COc1ccc(CN2CCN(C(c3ccc(F)cc3)c3ccc(F)cc3)CC2)c(OC)c1OC,Potency,[1],1.12 µM (active)
same,Potency,[3],28.7 µM (active)
same,Potency,[2],10.2 µM (active)
Nc1cc(Cl)c(NC2=NCCN2)c(Cl)c1,Potency,[1],0.708 µM (active)
same,Potency,[2],inactive
same,Potency,[4],inactive
same,Potency,[5],inactive
CCN(CC)C(=O)N1CCN(C)CC1,Potency,[1],inactive
same,Potency,[3],inactive
same,Potency,[2],inactive
COc1c(C)c2c(c(O)c1C/C=C(\C)CCC(=O)O)C(=O)OC2,Potency,[1],inactive
same,Potency,[2],0.976 µM (active)
N[C@@H](Cc1cnc[nH]1)C(=O)O,Potency,[1],inactive
same,Potency,[6],inactive
same,Potency,[2],inactive
same,Potency,[5],inactive
O=C(CCCN1CCC(O)(c2ccc(Br)cc2)CC1)c1ccc(F)cc1,Potency,[1],0.126 µM (active)
same,Potency,[2],inactive
CCCCCCCCCCCCCCNCCO,Potency,[1],inactive
same,Potency,[3],inactive
CCCCCCCCCCCCCCCCCC(=O)OCC(O)CO (centres undefined),Potency,[1],inactive
same,Potency,[3],inactive
same,Potency,[2],inactive
N[C@H](Cc1c[nH]c2ccccc12)C(=O)O,Potency,[1],inactive
same,Potency,[3],inactive
CC1=C(C(=O)OC(C)C)C(c2cccc([N+](=O)[O-])c2)C(C(=O)OC2CN(C(c3ccccc3)c3ccccc3)C2)=C(N)N1 (centres undefined),Potency,[1],inactive
same,Potency,[4],inactive
COc1cc2c(cc1O)CC[C@@H]1[C@@H]2CC[C@]2(C)[C@@H](O)CC[C@@H]12,Potency,[5],1.58 µM (active)
CCCCCCC[N+](CC)(CC)CCCCc1ccc(Cl)cc1,Potency,[6],inactive
same,Potency,[3],inactive
CCOc1ccc(Cc2nccc3cc(OCC)c(OCC)cc23)cc1OCC,Potency,[2],2.45 µM (active)

# Source: PubChem BioAssay (NCATS)
